Shown are actives, neighbours in structure and some others; about 9% of the full set was active somewhere.
IMPase Li cell: cell-permeable IMPase inhibitors with lithium potentiation; CHO-M1 cells, IP1 TR-FRET (IP-One), carbachol + lithium; Potency, µM (series often up to 59.4 µM), for inactives: at the top dose activity, negative = IMPase inhibition, usual class: inhibitors; actives 0.35% (n = 210,000); active = well fitted curve in the direction sought with a large enough effect; inconclusive = small, poorly fitted or top-dose-only effect, or another doubt; inactive = no such curve, though single readings can be large; an effect the other way counts as inactive or inconclusive;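 also: IP1 builds up when IMPase is blocked and the TR-FRET signal falls; plate controls were basal vehicle for no effect and high inhibitor control for full effect; nearly all actives have a fitted effect of over 50% in size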
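CHO-M1, 2000 cells/well, 16–30 h culture; cpd + low Li+, 30 min 37C; lysis with d2-IP1/Eu-anti-IP1 Ab, 10 min RT; TR-FRET 665/620 ratio and 620 channel; AC50 via Hill.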
HPGD block: inhibitors of human 15-hydroxyprostaglandin dehydrogenase (HPGD) | P15428 | purified HPGD, NADH fluorescence kinetic, PGE2 substrate | Potency, µM, inactives show at the highest dose activity change, negative = inhibition, most hits filed as inhibitors | actives 4.3% (n = 150,000) | AID 894
Target sequence (P15428 whole entry, looked up): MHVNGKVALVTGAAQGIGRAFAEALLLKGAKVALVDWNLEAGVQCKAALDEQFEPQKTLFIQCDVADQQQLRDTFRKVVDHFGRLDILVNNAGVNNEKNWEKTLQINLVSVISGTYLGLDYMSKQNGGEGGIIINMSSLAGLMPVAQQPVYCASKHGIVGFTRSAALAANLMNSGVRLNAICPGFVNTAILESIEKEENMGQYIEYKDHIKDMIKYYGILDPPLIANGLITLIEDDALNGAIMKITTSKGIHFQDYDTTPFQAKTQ
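NADH formation kinetics: reaction with 30 uM PGE2 and 1 mM NAD+ (final), 20 nM enzyme, Tris-HCl pH 8 with Tween 20, after 15 min compound preincubation at room temperature. Fluorescence change, last versus first of five reads.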
ALDH1A1 block: ALDH1A1 (human) enzyme inhibition; Purified ALDH1A1, NADH fluorescence, propionaldehyde substrate; P00352; actives 7.3% (n = 220,000); Potency, µM (titrated, usually from 75.3 µM), without a hit: at the highest dose activity, negative = inhibition, hits mostly inhibitors;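 also: plate controls were no enzyme wells and a reference inhibitor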
Target sequence (P00352 whole entry, looked up): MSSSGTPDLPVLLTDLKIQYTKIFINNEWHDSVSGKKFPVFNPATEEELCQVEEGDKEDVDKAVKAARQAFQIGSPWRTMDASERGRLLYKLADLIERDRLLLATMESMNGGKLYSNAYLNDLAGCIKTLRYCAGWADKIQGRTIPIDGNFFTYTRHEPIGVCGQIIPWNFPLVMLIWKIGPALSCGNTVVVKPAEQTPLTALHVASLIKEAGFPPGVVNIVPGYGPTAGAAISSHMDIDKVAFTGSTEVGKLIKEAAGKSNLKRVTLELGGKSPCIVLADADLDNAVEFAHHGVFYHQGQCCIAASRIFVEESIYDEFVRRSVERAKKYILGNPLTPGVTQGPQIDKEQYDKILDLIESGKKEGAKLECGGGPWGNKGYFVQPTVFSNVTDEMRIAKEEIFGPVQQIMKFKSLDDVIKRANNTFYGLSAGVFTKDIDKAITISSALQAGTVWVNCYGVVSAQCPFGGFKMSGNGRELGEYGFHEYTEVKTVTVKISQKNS
LMNA splice mod: changes lamin A minigene splicing in HeLa cells; HeLa LMNA splicing GFP/RFP minigene ratio, 48 h; Potency, µM (series often up to 46.1 µM), without a hit: top-dose ratio change, negative = inhibition, actives largely listed as inhibitors; actives 0.01% (n = 200,000); active = well fitted inhibition curve with a large enough effect in the signal ratio, with a control signal flat, not every such curve was filed as active; inconclusive = small, poorly fitted or top-dose-only effect, or effect the other way, or a change in a side signal; the % refers to the signal ratio
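S3 HeLa cells stably expressing lamin A-EGFP splicing minigene plus DsRed2, 600 cells/well, 48 h compound exposure at 37C. Laser-scanning cytometry; analysed as GFP (500-530 nm)/RFP (575-640 nm) total intensity ratio; 0.5% DMSO vehicle.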
Luc counter: Kinase-Glo luciferase inhibition (counter-screen) | Q27757 | Kinase-Glo luciferase, ATP luminescence, 8 min | Potency, µM (titrated, usually from 38.3 µM), for inactives: top-dose activity change, negative = inhibition, hits mostly inhibitors | actives 0.28% (n = 200,000) | AID 1379; active = well fitted curve in the direction sought with a large enough effect; inconclusive = small, poorly fitted or top-dose-only effect, or another doubt; inactive = no such curve, though single readings can be large; an effect the other way counts as inactive or inconclusive; also: nearly all actives have a fitted effect of over 60% in size
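Inhibition of Kinase-Glo luciferase light generation was assessed at 10 uM ATP in pH 7.2 imidazole buffer, with luminescence measured after eight minutes at ambient temperature.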
* hit, by the source's call; ? = inconclusive; nt = no result shown; [ ] = another dose, or the depositor's remark. Unless noted, calls follow the shape of the dose curve; as a rule, active = well fitted inhibition curve with a large enough effect (not every such curve was filed as active); inconclusive = small, poorly fitted or top-dose-only effect, or another doubt; inactive = no such curve, though single readings can be large or run the other way. Unless noted, % is scaled to controls: 0 for no effect and ±100 for the full control effect; potency is read from the fitted curve at half-maximal effect.

SMILES	IMPase Li cell	HPGD block	ALDH1A1 block	LMNA splice mod	Luc counter
Cc1ccc2nc(NC(=O)CN3C(=O)C4CC=CCC4C3=O)sc2c1 (stereo not drawn)	2.9%	nt	-0.4%	-1.2%[46 µM]	-0.6%
O=c1cc(N2CCCCC2)c(-c2ccccc2)nn1Cc1ccc(Cl)cc1Cl	37.0%[38.3 µM]	-22.1%	?	?	1.8%
O=C(c1ccccc1)N1CCN(c2ccc([N+](=O)[O-])c(NCC3CCCO3)c2)CC1 (stereo not drawn)	-2.9%	nt	12.6µM*	?	3.1%
COc1cccc([C@@H]2Oc3ccc(Br)cc3C(=O)[C@H]2OC(=O)NS(=O)(=O)c2ccc(C)cc2)c1	-9.2%	-6.4%	4.3%	nt	1.5%
CCOC(=O)C1=C(c2ccccc2)NC(=S)NC1c1ccc(C)c([N+](=O)[O-])c1 (stereo not drawn)	12.9%	-17.6%	0.251µM*	-26.0%	-3.7%
COC(=O)c1ccc(NC(=O)CSc2ccccn2)cc1	36.8%[38.3 µM]	11.2µM*	?	-2.3%	-1.5%
CC1CCN(c2c(NCC3CCC(C(=O)NCc4ccccc4)CC3)c(=O)c2=O)CC1 (stereo not drawn)	8.3%	17.8µM*	8.8%	-4.6%	0.5%
O=C(c1ccco1)N1CCC2(CCN(Cc3ccccc3)CC2)CC1	37.2%	0.9%	17.8µM*	nt	-3.2%
CCCn1nnc(NC(=O)c2ccc(Cl)cc2Cl)n1	28.5%[38.3 µM]	-22.2%	?	8.5%	-15.1%
Cc1ccc(NC2CC(=O)N(Cc3ccccc3)C2=O)cc1 (stereo not drawn)	13.7%[38.3 µM]	-6.7%	?	1.7%	-6.3%
Cc1ccc(N2C(=O)N(Cc3cc(=O)n4ccccc4n3)c3ccccc3S2(=O)=O)cc1Cl	nt	nt	nt	-16.9%[46 µM]	nt
CCN(CC(=O)Nc1ccc2c(c1)OCCO2)CC(=O)Nc1ccc2c(c1)OCO2	-11.9%	nt	10µM*	nt	2.0%
CN(C)c1ccc(-c2nnn(CC(=O)NCc3ccc4c(c3)OCO4)n2)cc1	-17.2%	nt	-9.8%	19.1%[46 µM]	-0.2%
Oc1ccc(Br)cc1-c1cc(-c2ccccc2F)[nH]n1	39.5%[38.3 µM]	4.47µM*	2.1%	-2.0%	-3.0%
COc1ccc(-c2cc(=O)c3c(O)c(OC)c(OC)c(OC)c3o2)cc1OC	1.4%	-14.4%	20µM*	?	0.6%
CCOC(=O)c1ccccc1NC(=O)CSc1nnnn1C1CCCCC1	nt	nt	3.55µM*	?	nt
CCOC(=O)c1c(C)oc2c1c(C(c1ccccc1)N1CCOCC1)c(O)c1ccccc12 (stereo not drawn)	23.2%[38.3 µM]	?	3.55µM*	6.5%	0.9%
Cc1ccc(NC(=S)Nc2ccc(C(C)C)cc2)cc1S(=O)(=O)N1CCCCCC1	18.7%	?	17.8µM*	?	3.3%
COc1ccc(OC)c2[nH]c(=O)c(CCNS(=O)(=O)c3ccccc3)cc12	-1.2%[38.3 µM]	-26.2%	7.08µM*	9.6%	3.4%
COc1ccc(C(C#N)N2CCCCCC2)cc1OC (stereo not drawn)	-12.8%[38.3 µM]	-12.4%	?	0.2%	-0.5%
C=CCOn1c(=O)c(-c2cc3ccccc3o2)[n+]([O-])c2ccccc21	nt	nt	8.1%	-12.8%	nt
Cc1ccc(-n2c(C)cc(=O)cc2C)c(C)c1	63.8%	-6.4%	6.8%	-3.5%	-0.6%
CCOC(=O)C1=C(c2ccccc2)NC(=S)NC1c1cc([N+](=O)[O-])ccc1OC (stereo not drawn)	10.7%[38.3 µM]	-6.9%	3.98µM*	1.3%	1.8%
COCCn1c(SCc2nc3sc(C(=O)OC)c(C)c3c(=O)[nH]2)nc2ccccc21	15.0%[38.3 µM]	-11.5%	-12.0%	17.0%	-0.6%
CCOc1ccc(-c2c(=O)n(OCc3ccc([N+](=O)[O-])cc3)c3ccccc3[n+]2[O-])cc1	10.8%	-18.5%	20µM*	?	-3.4%
SMILES	IMPase Li cell	HPGD block	ALDH1A1 block	LMNA splice mod	Luc counter
Cc1c(Cl)c(C(=O)NC2C3CC4CC(C3)CC2C4)nn1C (stereo not drawn)	2.5%	20µM*	?	?	-0.1%
COc1ccccc1NS(=O)(=O)c1cccc(C(=O)NN=C2CCCC2)c1	1.6%	nt	12.6µM*	nt	1.1%
O=C(CSc1ccc(Cl)cc1)NN=C1CCCCCC1	-9.9%	nt	?	25.7%[46 µM]	1.4%
O=C1c2ccccc2C(=O)N1c1cccc(-c2nc3ccccc3o2)c1	1.0%[38.3 µM]	-6.5%	4.6%	6.9%	4.7%
CCc1nnc(SCC(=O)Nc2ccccc2Cl)nc1CC	-2.9%	nt	?	6.5%[46 µM]	nt
CN[C@@H]1[C@H](O[C@@H]2O[C@H](C)[C@@](O)(CO)[C@H]2O[C@H]2[C@H](O)[C@H](O)[C@H](N=C(N)N)[C@@H](O)[C@@H]2N=C(N)N)O[C@@H](CO)[C@H](O)[C@H]1O	0.6%	-0.2%	10µM*	nt	0.9%[39.9 µM]
Cc1ccccc1C(=O)Oc1ccc(Br)cc1C(=S)N1CCCC1	10.8%[38.3 µM]	-17.6%	-14.1%	4.7%	-2.2%
CCC(=O)Nc1ccc2nc(SCC(=O)N3CCCC3)sc2c1	-0.1%[38.3 µM]	15.8µM*	?	-14.4%	4.7%
Cc1nnc(SC(C)C(=O)NC2CCCc3ccccc32)n1-c1ccccc1 (stereo not drawn)	nt	nt	6.3%	-3.6%	nt
O=C(Nc1ccc2c(c1)CCC2)C1CCN(c2c3c(nc4ncnn24)CCC3)CC1	-5.4%[38.3 µM]	?	15.8µM*	?	2.4%
O=C(Oc1cc(-c2ccccc2)no1)c1cccc(C(F)(F)F)c1	13.2%[38.3 µM]	-16.8%	7.94µM*	0.0%	-0.6%
COC(=O)c1c(NS(C)(=O)=O)sc2c1CCCC2	27.4%[38.3 µM]	-21.2%	?	10.5%	0.5%
O=C(CCc1ccc(CCC(=O)c2cccs2)s1)c1cccs1	10.2%[38.3 µM]	?	-12.3%	?	-0.3%
CCOC(=O)/C=c1\s/c(=C(\C#N)C(=O)NC)n(-c2ccccc2)c1=O	-1.3%[38.3 µM]	-13.2%	-8.8%	-4.3%	0.3%
CC1CCN(C(=S)Nc2ccc3nc4n(c(=O)c3c2)CCCCC4)CC1	1.8%	12.6µM*	?	?	3.9%
Cc1nc2cnc(Oc3ccccc3)nc2n(CCc2ccccc2)c1=O	12.2%	-3.1%	?	nt	-1.1%
Cc1ccc(-c2nc3cc(N)ccc3o2)c(C)c1	?	?	?	3.2%	-9.5%
Cc1c(C(=O)N/N=C/C(C)C)[nH]c2ccc([N+](=O)[O-])cc12	-2.1%	-10.9%	14.1µM*	0.0%	-0.9%
CN1CC[C@@]2(CCCN(C(=O)c3cccc(F)c3)C2)C1	-1.8%	-0.8%	2.6%	nt	-5.0%
O=C1/C(=C/c2ccc(O)c(O)c2)SC(=S)N1Nc1ccccc1	42.8%	nt	?	nt	nt
COc1ccccc1C(=O)Nc1ccc(N2CCCCC2)cc1	18.9%[38.3 µM]	-17.7%	10.8%	-22.4%	-4.6%
CC(C)(C)C(=O)Nc1ccc(Sc2ccc([N+](=O)[O-])cc2)cc1	17.5%	8.91µM*	4.5%	-16.7%	2.5%
